# Assay results as given in PubChem BioAssay (NCATS).
# Results filed as inconclusive are left out. A call without a number means that no potency is given here. The source made the active and inactive calls. The call rests on the fitted dose curve; in most records, active means well fitted cell-killing curve with a large enough effect; inconclusive means small, poorly fitted or top-dose-only effect; inactive means flat fitted curve, though single readings scatter.
# Experiment: qHTS of pediatric cancer cell lines to identify multiple opportunities for drug repurposing: Primary screen for TC32 cells (AID 1347089); further: nearly all actives have a fitted effect of over 60% in size
# Conditions: TC32 Ewing sarcoma viability, CellTiter-Glo luminescence, 48 h; series mostly up to 45.8 µM
# From the text: Drug repurposing or repositioning has been offered as a strategy for drug development in oncology programs. This approach has special potential for childhood cancers and other rare or orphan diseases, where the expected return on new drug development has been a disincentive to pharmaceuticals.
# In this project we exploit the poly-pharmacology of drugs to discover new indications via phenotypic screening of a panel of 19 well-characterized cell lines derived from solid tumors seen in children and adolescents. The goal is to identify approved drugs with previously unrecognized anticancer properties that has the potential to reveal new mechanisms and biological processes involved in carcinogenesis or drug resistance. We employed a titration-based paradigm (quantitative high-throughput screening or qHTS), where all compounds were tested at multiple concentrations for their effect on cell viability. Concentration-response curves (CRCs) were derived directly from the primary screen, and both potency and efficacy values were used to identify compounds with robust bioactivity profiles. We screened the NIH Chemical Genomics Center (NCGC) Pharmaceutical Collection (NPC) and Mechanism Interrogation Plate (MIPE) small molecule collections of approved and investigational compounds against these cell lines; and measured metabolically active cells after 48 hours of compound treatment as a proxy for cell viability.
# Assay Submitter: Nathalia J. Martinez, National Center for Advancing Translational Sciences, National Institutes of Health, Rockville, MD, USA; email: natalia.martinez@nih.gov
# [1] Shen, M et al. Quantitative high-throughput phenotypic screening of pediatric cancer cell lines identifies multiple opportunities for drug repurposing. Oncotarget 2017 Dec 19;9(4):4758-4772. PMID 29435139.
# The cells were obtained from University of North Carolina (UNC), Pediatric Preclinical Testing Program (PPT), and Coriell Institute (CI).
# qHTS cell viability assay:
# Cells were assayed in growth media at a density of 500-1,000 cells/well. Five microliters of cells were dispensed into 1,536-well, white, solid-bottom, TC-treated plates (Greiner Bio One) using a multidrop dispenser and incubated at 37 degrees C, 5% CO2, under a humidified atmosphere for 5 hours. Twenty-three nanoliters of compounds and controls (neutral control DMSO or positive control bortezomib at final concentration of 2.3 uM) were subsequently transferred by Kalypsys pintool. For primary screens, the MIPE collection was tested at 11-point dilutions (final concentrations range from 0.78 nM to 46 µM) and the NPC collection at 8-point dilutions (final concentrations range from 0.59 nM to 46 µM). Compounds tested in follow-up screens were assayed at 11-point dilutions. Cells were incubated for 48 hours, followed by addition of 3 uL of CellTiter-Glo (Promega). After a 15min incubation at room temperature, samples were analyzed for luminescence intensity using a ViewLux High-throughput CCD imager equipped with clear filters.
# Potency means the concentration at half of the fitted maximal effect.
row,SMILES,Potency
1,CC(C)Cc1ccc(CC(=O)O)cc1,inactive
2,O=C(c1ccc(F)cc1)C1CCN(CCn2c(=S)[nH]c3ccccc3c2=O)CC1,inactive
3,COc1ccc(C(Cl)=C(c2ccc(OC)cc2)c2ccc(OC)cc2)cc1,inactive
4,CCOC(=O)C(C#N)=C(c1ccccc1)c1ccccc1,inactive
5,Cc1cc(CC(=O)O)c(C)n1-c1ccc(Cl)cc1,inactive
6,CC(C)NCC(O)c1ccc2ccccc2c1 (stereo not given),inactive
7,C=C1c2cccc(O)c2C(O)=C2C(=O)[C@]3(O)C(O)=C(C(N)=O)C(=O)[C@@H](N(C)C)[C@@H]3[C@@H](O)[C@H]12,inactive
8,CCCCCCCCCCCCCCCC(=O)O,inactive
9,CCN(CC)CCNC(=O)c1cc(Br)c(N)cc1OC,inactive
10,NC1CCN(c2nc3c(cc2F)c(=O)c(C(=O)O)cn3-c2ccc(F)cc2F)C1 (stereo not given),inactive
11,Cc1c[nH]c2ccccc12,inactive
12,Cc1ccccc1OCC(O)CO (stereo not given),inactive
13,CNCCCCOc1ccccc1Cc1ccccc1,inactive
14,CC(C)(C)CC(C)(C)c1ccc(O)c(-n2nc3ccccc3n2)c1,inactive
15,CO[C@H]1C=CO[C@@]2(C)Oc3c(C)c(O)c4c(O)c(c(/C=N/N5CCN(C)CC5)c(O)c4c3C2=O)NC(=O)/C(C)=C\C=C[C@H](C)[C@H](O)[C@@H](C)[C@@H](O)[C@@H](C)[C@H](OC(C)=O)[C@@H]1C,inactive
16,O=S(=O)(O)c1ccc(O)cc1,inactive
17,CCOc1cc(OCC)c(C(=O)CCC(=O)O)cc1OCC,inactive
18,C[N+]12CCC(CC1)C(OC(=O)C(O)(c1ccccc1)c1ccccc1)C2 (stereo not given),inactive
19,CCN(CC)CCNC(=O)COc1ccc(OC)cc1,inactive
20,CCCN(CCc1cccs1)[C@H]1CCc2c(O)cccc2C1,inactive

row,SMILES,Potency
1,CCOc1ccccc1C(N)=O,inactive
2,CC(C)(C)NC[C@H](O)COc1nsnc1N1CCOCC1,inactive
3,CC(C)=CCOc1ccc(/C=C/C(=O)c2ccc(OCC=C(C)C)cc2OCC(=O)O)cc1,inactive
4,CN(CCCN1c2ccccc2CCc2ccccc21)CC(=O)c1ccc(Cl)cc1,inactive
5,NC(=S)N/N=C/c1cccnc1,inactive
6,C[N+]1(CC2COC(c3ccccc3)(C3CCCCC3)O2)CCCCC1 (stereo not given),inactive
7,C[C@H]1[C@H]2CC[C@H]3[C@@H]4CC=C5C[C@@H](N(C)C)CC[C@]5(C)[C@H]4CC[C@]23CN1C,inactive
8,Nc1nc(-c2ccccc2)c(Br)c(=O)[nH]1,inactive
9,Cc1cc(NS(=O)(=O)c2ccc(N)cc2)nc(C)n1,inactive
10,CCN1CCN(C(=O)N[C@@H](C(=O)N[C@@H]2C(=O)N3C(C(=O)O)=C(CSc4nnnn4C)CS[C@H]23)c2ccc(O)cc2)C(=O)C1=O,inactive
11,c1ccc(-c2nc[nH]c2-c2ccccc2)cc1,inactive
12,Cc1ccc(O)c([C@H](CCN(C(C)C)C(C)C)c2ccccc2)c1,inactive
13,CC(O)Cn1cnc2c1c(=O)n(C)c(=O)n2C (stereo not given),inactive
14,CC(=O)N[C@@H](CCC(=O)O)C(=O)O,inactive
15,FC(F)(F)C(F)(F)C(F)(F)C(F)(F)C(F)(F)C(F)(F)C(F)(F)C(F)(F)Br,inactive
16,CC(C)n1c(/C=C/[C@@H](O)C[C@@H](O)CC(=O)O)c(-c2ccc(F)cc2)c2ccccc21,16.7 µM (active)
17,CCCCCCCCCCCCCC(=O)OC(C)C,inactive
18,OC1C(O)C(O)C(O)C(O)C1O (stereo not given),inactive
19,O=C(O)CCC(=O)Nc1ccc(S(=O)(=O)Nc2nccs2)cc1,inactive
20,CC(C)Cn1cnc2c1c(=O)n(C)c(=O)n2C,inactive
